Among the test systems are SR leukemia; RPMI-8226 leukemia; OVCAR-8 ovarian; OVCAR-5 ovarian; OVCAR-4 ovarian; IGROV1 ovarian; OVCAR-3 ovarian; HS 578T breast; NCI/ADR-RES ovarian; SK-OV-3 ovarian.
Holding throughout (experiment): NCI-60 one-dose screen, 48 h (100 = growth as untreated, 0 = no growth, -100 = all killed)
Holding throughout (settings): 10 µM unless noted

Compounds without any hit were thinned out: in the full panel of roughly 83,000, 20% have a hit.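 Plates (96-well) were seeded with cells, treated with compound at one concentration, and incubated for 48 hours before percent growth was determined.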 A number with no mark means an inactive call. Activity calls are given as the source filed them. The calls were made as follows: active = growth percent below 10; inactive = the rest.

For `NS(=O)(=O)c1ccc(N/C=C/C(=O)c2cc3ccccc3oc2=O)cc1`, the growth with SR leukemia was 78.1%; in the assay with RPMI-8226 leukemia, 98.4%; with OVCAR-8 ovarian it was 104%; with OVCAR-5 ovarian, 106%; in the assay on OVCAR-4 ovarian, 87.5%; in the assay on IGROV1 ovarian it was 91.5%. Also, the figures for the growth in the assay on OVCAR-3 ovarian, in the assay with HS 578T breast and in the assay on NCI/ADR-RES ovarian were 101%, 92.4% and 97.8%, respectively.

Turning to `CCC(C)Nc1ccc(NC(C)CC)cc1` (stereo not drawn), the growth with SR leukemia was 76.1%; in the assay on RPMI-8226 leukemia, 65.8%; in the assay with OVCAR-8 ovarian, 89.2%; with OVCAR-5 ovarian, 103%; in the assay with OVCAR-4 ovarian, 84.1%; in the assay on IGROV1 ovarian, 65.4%. Also, the growth is 28.6% with OVCAR-3 ovarian, 110% in the assay with HS 578T breast and 94.5% in the assay with NCI/ADR-RES ovarian.

`Cn1cc(-c2nc(-c3c[nH]c4ccncc34)cs2)c2cc(Br)ccc21`: the growth is -23.6% (active) with SR leukemia; -38% (active) with RPMI-8226 leukemia; -53.2% (active) with OVCAR-8 ovarian; -94.1% (active) in the assay with OVCAR-5 ovarian; -71% (active) in the assay on OVCAR-4 ovarian; 40.8% in the assay with SK-OV-3 ovarian. The growth is -92.5% (active) with OVCAR-3 ovarian, -44% (active) in the assay with HS 578T breast and -57.6% (active) in the assay with NCI/ADR-RES ovarian.

With `Cc1cc(C(=O)Nc2cc(Nc3ncccc3-c3ncnc4nc[nH]c34)ccc2F)cc(C(F)(F)F)c1`, the growth is 51.3% in the assay on SR leukemia; 53.8% in the assay with RPMI-8226 leukemia; 57.2% in the assay with OVCAR-8 ovarian; 33.3% in the assay on OVCAR-5 ovarian; 47.7% in the assay on OVCAR-4 ovarian; 68% in the assay with OVCAR-3 ovarian. Besides, the growth is 38.1% with HS 578T breast and 52.1% in the assay on NCI/ADR-RES ovarian.

Consider `CCc1cccc(Sc2cc(C(=O)N3Cc4ccc(OCCN(C)C)cc4C3)ccc2O)c1`, for which the growth in the assay on SR leukemia is 19.9%; in the assay on RPMI-8226 leukemia, 29.3%; in the assay on OVCAR-8 ovarian, 24.1%; with OVCAR-5 ovarian, 110%; in the assay with OVCAR-4 ovarian it was 53.2%; in the assay on IGROV1 ovarian, 59.8%. Also, the growth is 67.3% in the assay with OVCAR-3 ovarian and 95.4% in the assay on HS 578T breast.

For `NNC(=S)N/N=C/c1ccccn1`, the growth in the assay on SR leukemia is 5.56% (active); in the assay on RPMI-8226 leukemia, 28.9%; with OVCAR-8 ovarian, 20%; in the assay with OVCAR-5 ovarian, 40.3%; in the assay on OVCAR-4 ovarian, 29.2%; in the assay with IGROV1 ovarian it was 40.2%. Also, the growth in the assay with OVCAR-3 ovarian is 21.7%; in the assay on HS 578T breast it was 31.8%; with NCI/ADR-RES ovarian, 17.8%.

With `Cn1cccc1/C=C1\C(=O)Nc2ccccc21`, the growth with SR leukemia was 72.8%; in the assay on RPMI-8226 leukemia, 103%; with OVCAR-8 ovarian it was 107%; in the assay on OVCAR-5 ovarian, 87.2%; in the assay on OVCAR-4 ovarian, 48%; in the assay on IGROV1 ovarian, 76.3%. Also, the values for the growth in the assay on OVCAR-3 ovarian, in the assay with HS 578T breast and in the assay on NCI/ADR-RES ovarian were 74.7%, 101% and 93.2%, respectively.

For `S=c1ssnc1-c1cccs1`, the growth is 98.6% in the assay with SR leukemia; 97.3% in the assay on RPMI-8226 leukemia; 113% in the assay on OVCAR-8 ovarian; 115% in the assay with OVCAR-5 ovarian; 99.8% in the assay with OVCAR-4 ovarian; -4.8% (active) in the assay on IGROV1 ovarian. Further, the growth is 78.9% in the assay on OVCAR-3 ovarian and 46.6% with HS 578T breast.

Take `O=C1c2cccnc2C(=O)c2c1c(C(=O)OCCCN1CCCCC1)c1ccccn21`: the growth in the assay with SR leukemia was -15.8% (active); in the assay with RPMI-8226 leukemia, -28.3% (active); with OVCAR-8 ovarian, -32% (active); in the assay with OVCAR-5 ovarian it was -19.2% (active); in the assay with OVCAR-4 ovarian, -61.8% (active); in the assay on IGROV1 ovarian it was -5% (active). The growth is 0.168% (active) in the assay with OVCAR-3 ovarian, -16% (active) in the assay on HS 578T breast and -13.3% (active) with NCI/ADR-RES ovarian.

As to `Cn1cc(-c2nonc2-c2c[nH]c3ccc(F)cc23)c2cc(Br)ccc21`, the growth in the assay with SR leukemia is 27%; in the assay on RPMI-8226 leukemia it was 46%; in the assay with OVCAR-8 ovarian it was 40.5%; in the assay with OVCAR-5 ovarian it was 58.7%; in the assay with OVCAR-4 ovarian, 43.8%; in the assay on IGROV1 ovarian, 64%. Besides, the figures for the growth with OVCAR-3 ovarian, in the assay on HS 578T breast and in the assay on NCI/ADR-RES ovarian were 60.3%, 63.2% and 42.1%, respectively.

With `COCC[C@H]1CCC/C=C/[C@@H]2C[C@H](O)C[C@H]2[C@H](O)/C=C/C(=O)O1`, the growth in the assay on SR leukemia is 2.43% (active); in the assay on RPMI-8226 leukemia it was 11.1%; in the assay on OVCAR-8 ovarian, 5.65% (active); in the assay on OVCAR-5 ovarian, 9.73% (active); in the assay with OVCAR-4 ovarian, 26.6%; in the assay with IGROV1 ovarian it was 16.1%. Moreover, the figures for the growth with OVCAR-3 ovarian, in the assay on HS 578T breast and with NCI/ADR-RES ovarian were -47.8% (active), 30.1% and 3% (active), respectively.

Regarding `Nc1c(C(=O)Nc2ccccn2)sc2nc3c(cc12)C(O)CCC3` (stereo not drawn), the growth with SR leukemia was 14.4%; in the assay on RPMI-8226 leukemia, 2.23% (active); with OVCAR-8 ovarian, 36.5%; in the assay on OVCAR-5 ovarian, 46.7%; with OVCAR-4 ovarian it was 59.4%; in the assay on IGROV1 ovarian it was 47.9%. Besides, the growth was -19.1% (active) with OVCAR-3 ovarian, 6.09% (active) with HS 578T breast and 17.7% in the assay with NCI/ADR-RES ovarian.

As to `CCCCCCC(=O)Nc1ncc(Cc2ccc(C)cc2)s1`, the growth was 20.4% with SR leukemia; 40.1% in the assay on RPMI-8226 leukemia; 45.5% with OVCAR-8 ovarian; 58.1% with OVCAR-5 ovarian; 50.1% with OVCAR-4 ovarian; 44.2% in the assay with IGROV1 ovarian. In addition, the growth in the assay on OVCAR-3 ovarian is 8.65% (active); in the assay with HS 578T breast it was 21.7%; with NCI/ADR-RES ovarian, 29%.

As to `Cc1cc(C)c(-c2c(O)c(Br)c(-c3c(C)cc(C)c(Br)c3C)c(O)c2Br)c(C)c1Br`, the growth was 18.5% in the assay with SR leukemia; 26.3% with RPMI-8226 leukemia; 2.91% (active) in the assay on OVCAR-8 ovarian; 64.9% in the assay with OVCAR-5 ovarian; 23.7% with OVCAR-4 ovarian; -29.9% (active) in the assay on IGROV1 ovarian. The growth in the assay with OVCAR-3 ovarian was -24.1% (active); in the assay with HS 578T breast, 41.5%; in the assay with NCI/ADR-RES ovarian, 44.1%.

(Values after PubChem BioAssay (NCI).)
